# Compounds without any hit were thinned out: in the full panel of roughly 79,000, 15% have a hit. Values without a mark were called inactive. The source made the active and inactive calls. No stated cut-off is given here; in the data, active means growth inhibition above about 70%; inactive means the rest.
# How the values were obtained:
# [1] = NCI Yeast Anticancer Drug Screen. Data for the mec2-1 strain (AID 157); conditions: S. cerevisiae mec2-1 strain, active compounds read high
# Procedure, shortened: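 Each compound was tested on mec2-1 yeast, a strain altered in DNA damage repair or cell cycle control. Growth inhibition is reported relative to vehicle.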
# [2] = NCI Yeast Anticancer Drug Screen. Data for the rad14 strain (AID 159);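 further: 0% = growth of vehicle-treated control cultures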; conditions: S. cerevisiae rad14 strain growth inhibition, active compounds read high
# Procedure, shortened: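 Test compounds were applied to a repair-deficient yeast strain. Its growth was then compared with that of cultures given vehicle alone, and inhibition was expressed relative to those controls.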
# [3] = NCI Yeast Anticancer Drug Screen. Data for the sgs1 mgt1 strain (AID 161);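 further: 0% = growth of cultures given vehicle only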; conditions: S. cerevisiae sgs1 mgt1 strain, active compounds read high
# Procedure, shortened: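 Inhibition of yeast growth, normalised to vehicle-treated controls, is reported for a strain bearing genetic alterations in DNA damage repair.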
# [4] = NCI Yeast Anticancer Drug Screen. Data for the CLN2oe strain (AID 163);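 further: 0% = growth of vehicle-only control cultures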; conditions: S. cerevisiae CLN2oe strain, active compounds read high
# Procedure, shortened: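 First, the altered yeast strain was treated with each compound; second, its growth was measured; finally, inhibition was derived by comparison with vehicle controls.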
# [5] = NCI Yeast Anticancer Drug Screen. Data for the cln2 rad14 strain (AID 165);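 further: 0% = growth equal to vehicle treated cultures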; conditions: S. cerevisiae cln2 rad14 strain, active compounds read high
# Procedure, shortened: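 Test compounds were added to cln2 rad14 yeast cultures; inhibition of growth was then determined by comparison with vehicle treatment.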
# [6] = NCI Yeast Anticancer Drug Screen. Data for the bub3 strain (AID 167); conditions: S. cerevisiae bub3 mutant strain, active compounds read high
# Procedure, shortened: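 Yeast carrying a defined mutation is treated with each compound, and growth is compared with that of vehicle-exposed cells to give inhibition.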
# [7] = NCI Yeast Anticancer Drug Screen. Data for the mlh1 strain (AID 171);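 further: 0% = growth of vehicle-treated control cultures of the same strain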; conditions: S. cerevisiae mlh1 strain growth inhibition, active compounds read high
# Procedure, shortened: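 Inhibition values reflect reduced yeast growth in the presence of compound, referenced to vehicle controls, using a strain chosen for its alteration in DNA repair or cell cycle control.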
# [8] = NCI Yeast Anticancer Drug Screen. Data for the sgs1 strain (AID 173);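 further: 0% = growth of vehicle-only control cultures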; conditions: S. cerevisiae sgs1 mutant, active compounds read high
# Procedure, shortened: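 Vehicle-treated cultures served as reference for growth inhibition of a yeast strain altered in DNA damage repair or cell cycle control after compound exposure.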
# [9] = NCI Yeast Anticancer Drug Screen. Data for the mlh1 rad18 strain (AID 175); conditions: S. cerevisiae mlh1 rad18 strain growth inhibition, active compounds read high
# Procedure, shortened: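 Inhibition values reflect reduced growth of mutant yeast versus vehicle-treated controls following compound exposure; the mutations affect DNA damage repair.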
# [10] = NCI Yeast Anticancer Drug Screen. Data for the rad18 strain (AID 177); conditions: S. cerevisiae rad18 mutant growth inhibition, active compounds read high
# Procedure, shortened: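 Steps: expose repair-mutant yeast to compound; measure growth; express as inhibition relative to vehicle control.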
# [11] = NCI Yeast Anticancer Drug Screen. Data for the rad52 strain (AID 147);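 further: 0% = growth of vehicle-treated control cultures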; conditions: S. cerevisiae rad52 mutant growth inhibition, active compounds read high
# Procedure, shortened: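 Inhibition of yeast growth, referenced to vehicle controls, was the measured output for a strain with defective DNA damage repair.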
# [12] = NCI Yeast Anticancer Drug Screen. Data for the wt1 strain (AID 149);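 further: 0% = growth of vehicle-treated wt1 cultures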; conditions: S. cerevisiae wt1 strain (SPY 50644) growth inhibition, active compounds read high
# Procedure, shortened: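 wt1 yeast, compound-treated; % growth inhibition vs vehicle control.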
# [13] = NCI Yeast Anticancer Drug Screen. Data for the rad50EPP+ strain (AID 151);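 further: 0% = growth of vehicle-treated control cultures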; conditions: S. cerevisiae rad50 mutant strain, active compounds read high
# Procedure, shortened: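 Genetically defined yeast (rad50EPP+, DNA damage repair alteration) is grown with compound, and inhibition of growth is expressed relative to vehicle-treated controls.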
# [14] = NCI Yeast Anticancer Drug Screen. Data for the mgt1 strain (AID 153); conditions: S. cerevisiae mgt1 mutant growth inhibition, active compounds read high
# Procedure, shortened: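 In the mgt1 strain, test compounds were added and growth inhibition was determined relative to vehicle-treated controls.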
# [15] = NCI Yeast Anticancer Drug Screen. Data for the rad50 strain (AID 155);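 further: 0% = growth of vehicle-only cultures of the same strain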; conditions: S. cerevisiae rad50 strain growth inhibition, active compounds read high
# Procedure, shortened: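 Genetically altered yeast (DNA repair pathway); compound treatment; growth inhibition vs vehicle ctrl.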
# [16] = NCI Yeast Anticancer Drug Screen. Data for the wt2 strain (AID 169);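 further: 0% = growth of vehicle-treated yeast cultures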; conditions: S. cerevisiae wt2 strain growth inhibition, active compounds read high
# Procedure, shortened: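 The panel's yeast strains carry defined changes in DNA repair or cell cycle genes. Each strain is grown with compound, and growth loss is scored relative to vehicle.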
# [17] = at 5.0 µM (retest, dose inferred, filed as 0.5)
# [18] = at 50.0 µM (retest, dose inferred, filed as 5.0)
smiles,measurement,setting,value
CC(=O)[C@]1(O)Cc2c(O)c3c(c(O)c2[C@@H](OC2CC(N)C(O)C(C)O2)C1)C(=O)c1c(OCc2ccccc2)cccc1C3=O (stereo not given in full),growth inhibition,[1]; [17],-9%
same,growth inhibition,[1]; at 11.0 µM,-1%
same,growth inhibition,[1]; at 33.0 µM,2%
same,growth inhibition,[1]; [18],24%
same,growth inhibition,[1]; at 50.0 µM,12.4%
same,growth inhibition,[1]; at 100.0 µM,28%
same,growth inhibition,[2]; at 1.2 µM,7%
same,growth inhibition,[2]; at 3.7 µM,18%
same,growth inhibition,[2]; at 11.0 µM,18%
same,growth inhibition,[2]; at 33.0 µM,27%
same,growth inhibition,[2]; at 100.0 µM,51%
same,growth inhibition,[3]; [17],11%
same,growth inhibition,[3]; [18],46%
same,growth inhibition,[3]; at 50.0 µM,9.95%
same,growth inhibition,[4]; at 1.2 µM,5%
same,growth inhibition,[4]; at 3.7 µM,16%
same,growth inhibition,[4]; at 11.0 µM,27%
same,growth inhibition,[4]; at 33.0 µM,30%
same,growth inhibition,[4]; at 100.0 µM,31%
same,growth inhibition,[5]; [17],4%
same,growth inhibition,[5]; [18],35%
same,growth inhibition,[5]; at 50.0 µM,-1.65%
same,growth inhibition,[6]; at 1.2 µM,-2%
same,growth inhibition,[6]; at 3.7 µM,1%
same,growth inhibition,[6]; [17],10%
same,growth inhibition,[6]; at 11.0 µM,5%
same,growth inhibition,[6]; at 33.0 µM,18%
same,growth inhibition,[6]; [18],36%
same,growth inhibition,[6]; at 50.0 µM,17.4%
same,growth inhibition,[6]; at 100.0 µM,33%
same,growth inhibition,[7]; at 1.2 µM,-2%
same,growth inhibition,[7]; at 3.7 µM,-1%
same,growth inhibition,[7]; at 11.0 µM,6%
same,growth inhibition,[7]; at 33.0 µM,23%
same,growth inhibition,[7]; at 100.0 µM,61%
same,growth inhibition,[8]; at 1.2 µM,8%
same,growth inhibition,[8]; at 3.7 µM,4%
same,growth inhibition,[8]; at 11.0 µM,22%
same,growth inhibition,[8]; at 33.0 µM,19%
same,growth inhibition,[8]; at 100.0 µM,53%
same,growth inhibition,[9]; [17],-4%
same,growth inhibition,[9]; [18],46%
same,growth inhibition,[10]; at 1.2 µM,2%
same,growth inhibition,[10]; at 3.7 µM,7%
same,growth inhibition,[10]; at 11.0 µM,9%
same,growth inhibition,[10]; at 33.0 µM,20%
same,growth inhibition,[10]; at 100.0 µM,55%
O=c1[nH]cc(/C=N\Nc2ccccc2)c(=O)[nH]1,growth inhibition,[11]; at 1.2 µM,1%
same,growth inhibition,[11]; at 3.7 µM,6%
same,growth inhibition,[11]; at 11.0 µM,36%
same,growth inhibition,[11]; at 33.0 µM,56%
same,growth inhibition,[11]; at 100.0 µM,63%
same,growth inhibition,[12]; at 1.2 µM,3%
same,growth inhibition,[12]; at 3.7 µM,6%
same,growth inhibition,[12]; at 11.0 µM,37%
same,growth inhibition,[12]; at 33.0 µM,57%
same,growth inhibition,[12]; at 100.0 µM,49%
same,growth inhibition,[13]; at 1.2 µM,2%
same,growth inhibition,[13]; at 3.7 µM,7%
same,growth inhibition,[13]; at 11.0 µM,28%
same,growth inhibition,[13]; at 33.0 µM,43%
same,growth inhibition,[13]; at 100.0 µM,42%
same,growth inhibition,[14]; at 1.2 µM,3%
same,growth inhibition,[14]; at 3.7 µM,-2%
same,growth inhibition,[14]; at 11.0 µM,21%
same,growth inhibition,[14]; at 33.0 µM,31%
same,growth inhibition,[14]; at 100.0 µM,46%
same,growth inhibition,[15]; at 1.2 µM,3%
same,growth inhibition,[15]; at 3.7 µM,17%
same,growth inhibition,[15]; [17],-11%
same,growth inhibition,[15]; at 11.0 µM,31%
same,growth inhibition,[15]; at 33.0 µM,49%
same,growth inhibition,[15]; [18],40%
same,growth inhibition,[15]; at 50.0 µM,61.9%
same,growth inhibition,[15]; at 100.0 µM,60%
same,growth inhibition,[1]; at 1.2 µM,0%
same,growth inhibition,[1]; at 3.7 µM,-2%
same,growth inhibition,[1]; [17],-3%
same,growth inhibition,[1]; at 11.0 µM,27%
same,growth inhibition,[1]; at 33.0 µM,31%
same,growth inhibition,[1]; [18],15%
same,growth inhibition,[1]; at 50.0 µM,52.4%
same,growth inhibition,[1]; at 100.0 µM,21%
same,growth inhibition,[2]; at 1.2 µM,-1%
same,growth inhibition,[2]; at 3.7 µM,1%
same,growth inhibition,[2]; at 11.0 µM,12%
same,growth inhibition,[2]; at 33.0 µM,15%
same,growth inhibition,[2]; at 100.0 µM,10%
same,growth inhibition,[3]; [17],-1%
same,growth inhibition,[3]; [18],67%
same,growth inhibition,[3]; at 50.0 µM,60.9%
same,growth inhibition,[4]; at 1.2 µM,-3%
same,growth inhibition,[4]; at 3.7 µM,6%
same,growth inhibition,[4]; at 11.0 µM,32%
same,growth inhibition,[4]; at 33.0 µM,43%
same,growth inhibition,[4]; at 100.0 µM,48%
same,growth inhibition,[5]; [17],-29%
same,growth inhibition,[5]; [18],29%
same,growth inhibition,[5]; at 50.0 µM,73.8% (active)
same,growth inhibition,[6]; at 1.2 µM,9%
same,growth inhibition,[6]; at 3.7 µM,1%
same,growth inhibition,[6]; [17],7%
same,growth inhibition,[6]; at 11.0 µM,27%
same,growth inhibition,[6]; at 33.0 µM,39%
same,growth inhibition,[6]; [18],50%
same,growth inhibition,[6]; at 50.0 µM,82.9% (active)
same,growth inhibition,[6]; at 100.0 µM,40%
same,growth inhibition,[16]; at 1.2 µM,0%
same,growth inhibition,[16]; at 3.7 µM,8%
same,growth inhibition,[16]; at 11.0 µM,51%
same,growth inhibition,[16]; at 33.0 µM,57%
same,growth inhibition,[16]; at 100.0 µM,55%
same,growth inhibition,[7]; at 1.2 µM,-3%
same,growth inhibition,[7]; at 3.7 µM,5%
same,growth inhibition,[7]; at 11.0 µM,17%
same,growth inhibition,[7]; at 33.0 µM,28%
same,growth inhibition,[7]; at 100.0 µM,39%
same,growth inhibition,[8]; at 1.2 µM,3%
same,growth inhibition,[8]; at 3.7 µM,8%
same,growth inhibition,[8]; at 11.0 µM,41%
same,growth inhibition,[8]; at 33.0 µM,62%
same,growth inhibition,[8]; at 100.0 µM,66%
same,growth inhibition,[9]; [17],-3%
same,growth inhibition,[9]; [18],81% (active)
same,growth inhibition,[9]; at 50.0 µM,84.5% (active)
same,growth inhibition,[10]; at 1.2 µM,5%
same,growth inhibition,[10]; at 3.7 µM,28%
same,growth inhibition,[10]; at 11.0 µM,73% (active)
same,growth inhibition,[10]; at 33.0 µM,88% (active)
same,growth inhibition,[10]; at 100.0 µM,89% (active)

# Reference: PubChem BioAssay (NCI)
